This test in a line: growth inhibition of WT strain, primary screen, mitochondrial fusion inhibitor project, WT and mutant strains, chemical genetic (AID 1362). The following applies: mitochondrial fusion phenotypic screen, at 10 µM.
[1] abbreviates: WT strain, growth inhibition, stronger effect = higher value.

Usually inhibition stands for the drop in the measured response relative to a control, in per cent.

About 4,000 (2.1%) of roughly 190,000 compounds were called active. Rule as the data show it: active = inhibition above about 58%; inactive = the rest, inconclusive results apart; tested in S. cerevisiae. The entries come from a sample that favours actives as a whole.

`COc1cc(NC(=O)c2ccccc2NS(=O)(=O)c2ccc(Cl)s2)cc(OC)c1`: the inhibition is 67.2% (active) under setting [1] and 46.5% (mutant strain inhibition).

With `CC(C)Oc1ccc(CCc2n[nH]c(=S)n2Cc2ccccc2)cc1`, the inhibition under setting [1] is 13.3% (inactive) and the inhibition (mutant strain inhibition) was found to be 0.86%.

For `Cc1ccc(C(=O)N2CCCC(c3ccccc3)=N2)cc1`, the inhibition by setting is: under setting [1], 10.8% (inactive); (mutant strain inhibition) 2.44%.

Regarding `C=CCNC(=O)COC(=O)CNC(=O)c1cc(Cl)cc([N+](=O)[O-])c1`, the inhibition by setting is: under setting [1], -6.93% (inactive); (mutant strain inhibition) 10.8%.

As for `CCOc1ccc(NC(=O)CCC(=O)n2nc(C)cc2C)cc1`, the inhibition by setting is: under setting [1], -6.72% (inactive); (mutant strain inhibition) -6.56%.

For the compound `COc1ccc(N2CCN(CCNC(=O)c3nnc(Cc4c(F)cccc4Cl)o3)CC2)cc1`, the inhibition reads like this: under setting [1], 82.5% (active); (mutant strain inhibition) -0.13%.

For the compound `CSc1ccccc1NC(=O)CN(C)CC(=O)Nc1cccc(Br)c1`, the inhibition under setting [1] is 21.6% (inactive) and the inhibition (mutant strain inhibition) worked out at -2.69%.

On to `OC(COc1ccccc1)Cn1cc(Br)cn1` (stereo not given), for which the inhibition runs as follows: under setting [1], 5.35% (inactive); (mutant strain inhibition) -3.45%.

As for `COc1cccc(-c2nc(S(=O)(=O)c3ccccc3)c(N3CCOCC3)o2)c1`, the inhibition reads like this: under setting [1], -12% (inactive); (mutant strain inhibition) -5.11%.

For `O=C(Cc1ccccc1)NNC(=O)C1CCN(c2ncccn2)CC1`, the inhibition by setting is: under setting [1], -17.4% (inactive); (mutant strain inhibition) -9.74%.

As to `O=C(N/N=C/c1cc2c(cc1Br)OCO2)C1COc2ccccc2O1` (stereo not given), the inhibition is, setting by setting: under setting [1], 29.9% (inactive); (mutant strain inhibition) 30%.

As for `COc1ccc(NC(C)=O)cc1NC(=O)CN1CCN(C2c3ccccc3-c3ccccc32)CC1`, the inhibition was 60.1% (active) under setting [1] and 41.5% (mutant strain inhibition).

On to `CCNC(=S)Nc1cccc(Cl)c1C`, for which the inhibition under setting [1] is 12.8% (inactive) and the inhibition (mutant strain inhibition) is 23.6%.

On to `O=C(Nc1nnc(-c2ccccc2)o1)c1cc(-c2cccs2)nc2ccccc12`, for which the inhibition is, setting by setting: under setting [1], 70.4% (active); (mutant strain inhibition) 64.4%.

Turning to `CCOC(=O)c1cnc(-n2nc(C)cc2C)nc1NNc1cc(C)nc(-c2ccccc2)n1`, the inhibition runs as follows: under setting [1], 62.1% (active); (mutant strain inhibition) -11.2%.

Take `CCOc1cccc(/C=N/N2C(=O)CSC2=S)c1O`: the inhibition under setting [1] is -2% (inactive) and the inhibition (mutant strain inhibition) worked out at 11.3%.

On to `COCCC(=O)Nc1ccc2c(c1)CN(C(=O)CCOC)CC2`, for which the inhibition under setting [1] was -15.9% (inactive) and the inhibition (mutant strain inhibition) was -11.2%.

In the case of `CCOC(=O)c1ccc[n+](CC(=O)Nc2ccccc2OC(F)F)c1`, the inhibition is, setting by setting: under setting [1], -21.9% (inactive); (mutant strain inhibition) -5.87%.

In the case of `Cc1ccc(-c2nnn(CC(=O)N(Cc3ccco3)C(C(=O)NC(C)(C)C)c3ccncc3)n2)o1` (stereo not given), the inhibition was -1.04% (inactive) under setting [1] and -4.44% (mutant strain inhibition).

On to `Cc1ccccc1CC1(CO)CCCN(Cc2ccc3c(c2)OCCO3)C1` (stereo not given), for which the inhibition reads like this: under setting [1], -4.77% (inactive); (mutant strain inhibition) 1.77%.

Consider `Cc1ccc(S(=O)(=O)/N=C(/Nc2ccc3[nH]c(=O)[nH]c3c2)c2ccccc2)cc1`, for which the inhibition by setting is: under setting [1], -20.3% (inactive); (mutant strain inhibition) 0.61%.

As for `CN(C)CCCN(C(=O)COc1ccccc1)c1nc2c(Cl)cccc2s1`, the inhibition was -5.71% (inactive) under setting [1] and 13.3% (mutant strain inhibition).

Regarding `COC(=O)c1ccc(NC(=O)c2ccccc2NS(=O)(=O)c2ccccc2)cc1`, the inhibition is, setting by setting: under setting [1], 6.94% (inactive); (mutant strain inhibition) 15.7%.

With `CC1Cc2ccccc2N1C(=O)CSc1nnc(C2CC2)n1C` (stereo not given), the inhibition by setting is: under setting [1], -5.06% (inactive); (mutant strain inhibition) 2.15%.

On to `COc1ccccc1C(c1nnnn1CC1CCCO1)N1CCN(c2ccccc2)CC1` (stereo not given), for which the inhibition is, setting by setting: under setting [1], 24.2% (inactive); (mutant strain inhibition) -7.45%.

Regarding `O=C(CN1CCN(S(=O)(=O)c2ccc(Cl)s2)CC1)NCc1ccc(Cl)cc1`, the inhibition under setting [1] was 61.7% (active) and the inhibition (mutant strain inhibition) came to -2.81%.

As to `CCC(=O)c1ccc(OCC(O)Cn2nc(C)c(C(C)=O)c2C)cc1` (stereo not given), the inhibition was -6.24% (inactive) under setting [1] and -0.7% (mutant strain inhibition).

In the case of `CCCOc1ccc(C(=O)NCCc2ccccc2)cc1`, the inhibition was -6.25% (inactive) under setting [1] and -16.2% (mutant strain inhibition).

On to `C=CCN(CC=C)C(=O)COC(=O)c1n[nH]c2ccccc12`, for which the inhibition by setting is: under setting [1], 3.05% (inactive); (mutant strain inhibition) 3.34%.

For `C=CCn1c(=N)n(CC(O)COc2ccc(OC)cc2)c2ccccc21` (stereo not given), the inhibition is, setting by setting: under setting [1], 10.5% (inactive); (mutant strain inhibition) -4.41%.

As for `C/C(=N\NC(=S)NC1CCCCC1)c1ccc(C)o1`, the inhibition is 76.5% (active) under setting [1] and 64.5% (mutant strain inhibition).

`Cc1ccsc1C(=O)N/N=C/c1ccc([N+](=O)[O-])cc1`: the inhibition under setting [1] is -11.5% (inactive) and the inhibition (mutant strain inhibition) was -7.32%.

For the compound `COc1cccc(N(CC(=O)Nc2cccc(N(C)S(C)(=O)=O)c2)S(C)(=O)=O)c1`, the inhibition under setting [1] was -5.64% (inactive) and the inhibition (mutant strain inhibition) is 2.31%.

Consider `CC1(c2cccc([N+](=O)[O-])c2)CC(C)(C)N(C(=O)c2ccccc2)c2ccccc21` (stereo not given), for which the inhibition under setting [1] is 75.8% (active) and the inhibition (mutant strain inhibition) was determined as 33.1%.

Turning to `CC(C)CN1CCNC(=O)C1CC(=O)N(C)CC1CCOCC1` (stereo not given), the inhibition under setting [1] is -4.62% (inactive) and the inhibition (mutant strain inhibition) came out at -8.09%.

Consider `COCCNC(=O)CCCn1c(=O)c2ccccc2n(Cc2cccc([N+](=O)[O-])c2)c1=O`, for which the inhibition by setting is: under setting [1], 5.52% (inactive); (mutant strain inhibition) 6.42%.

`O=C(N/N=C/c1ccc([N+](=O)[O-])cc1)c1c[nH]c2ccccc12`: the inhibition is -8.33% (inactive) under setting [1] and 14.7% (mutant strain inhibition).

Consider `COc1cccc(CNC(=O)Cc2csc(Nc3nc(=S)[nH]c4ccccc34)n2)c1`, for which the inhibition by setting is: under setting [1], 2.48% (inactive); (mutant strain inhibition) 7.91%.

Consider `Clc1cccc(-c2nc(NCC3CCCO3)c3ccccc3n2)c1` (stereo not given), for which the inhibition by setting is: under setting [1], 74.2% (active); (mutant strain inhibition) 68.9%.

In the case of `COc1ccc(N2CCN(CCNC(=O)CCN3C(=O)COc4ccccc43)CC2)cc1`, the inhibition was -0.99% (inactive) under setting [1] and 42.7% (mutant strain inhibition).

Consider `CC(C)(C)c1ccc(Oc2ccc(N)cc2)cc1`, for which the inhibition is 54.8% (inactive) under setting [1] and 38% (mutant strain inhibition).

Consider `CC(C)CC(CO)N1CCN(C(=O)c2ccc(Cl)cc2Cl)CCC1=O` (stereo not given), for which the inhibition is -10.3% (inactive) under setting [1] and 1.82% (mutant strain inhibition).

With `O=C(Oc1cccc(O)c1)C1CCCCC1`, the inhibition was -7.96% (inactive) under setting [1] and 7.95% (mutant strain inhibition).

Consider `COc1cccc(C2c3[nH]c4ccccc4c3CCN2Cc2cccc(C)n2)c1` (stereo not given), for which the inhibition is 40.2% (inactive) under setting [1] and 33.8% (mutant strain inhibition).

Take `COc1cc(NC(=S)N2CCCC(C)C2)c(OC)cc1Cl` (stereo not given): the inhibition was -3.52% (inactive) under setting [1] and 1.38% (mutant strain inhibition).

For the origin of these results see PubChem BioAssay AID1362 (SRMLSC, 2008).
